# Measurements reported in the supplement of paper PMC10681739.
# Target: RUNX1 (UniProt Q01196)
# Experiment: RUNX1 binding intensity (PBM fluorescence), RUNX1 alone (arbitrary fluorescence units); higher = stronger binding
# Conditions: RUNX1 concentration 2 nM; ETS1 concentration 0 nM
# Experimental: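 Cooperative gcPBM on 36-bp genomic probes with neighbouring ETS1 and RUNX1 sites. Recombinant human RUNX1 (2 nM) was incubated alone or with ETS1 (25 nM) and detected with anti-RUNX1 antibody plus Alexa488 secondary. Values are medians over 4 replicate spots; the RUNX1+ETS1 data were normalised to the RUNX1-only data. The probes sit in constant array flanks that are not printed.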
# 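Also: Full-length recombinant human RUNX1 bound to double-stranded 36-bp genomic probes on a high-density microarray, scored as Alexa488 fluorescence per spot via anti-RUNX1 antibody, median of four replicate spots.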
# RUNX1, sequence (Q01196 whole entry): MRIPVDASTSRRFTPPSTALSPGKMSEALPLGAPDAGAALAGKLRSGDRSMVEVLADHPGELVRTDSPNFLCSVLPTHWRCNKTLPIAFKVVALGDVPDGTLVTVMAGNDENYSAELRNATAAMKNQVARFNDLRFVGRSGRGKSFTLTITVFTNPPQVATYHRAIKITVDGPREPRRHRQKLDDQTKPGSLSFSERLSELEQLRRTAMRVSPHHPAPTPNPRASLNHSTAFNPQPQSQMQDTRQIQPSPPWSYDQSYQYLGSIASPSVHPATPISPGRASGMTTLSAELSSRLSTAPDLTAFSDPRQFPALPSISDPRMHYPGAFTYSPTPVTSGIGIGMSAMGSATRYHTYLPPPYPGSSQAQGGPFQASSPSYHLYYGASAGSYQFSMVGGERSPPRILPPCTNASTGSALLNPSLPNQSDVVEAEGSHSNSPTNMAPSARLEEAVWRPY
row,Sequence,RUNX1 binding intensity
1,CGGGCGAGCGCAGGATGCGGTTGTCGAACGCGCGGC,762
2,GCAGAAGAGGAAATGGTTTGCCTGTGCGGTGGGGGA,821
3,GATCTTCCTGCAACCCCCCGAGACAACCACCGAACA,1090
4,GTTGCCCCACTTCCTGCCAGTGGTTTTTGGTTGGCC,944
5,GAGTTCTCCGCTTCCTTGCGGCCGGCGGGATTAGCC,907
6,CTGAGACCTCGGGCAGGATGTGGCTTCCCCAGAGTT,684
7,CCCGGAGGACGTCCGGCCTCTGTGAGCCGCAACCTT,838
8,CTCCTGTTCCGGCTCAAAGGGAAACCGCTGCTTTTC,1210
9,AGAACAGCAGGAAATAAATACCCACCTCAGGACTGC,822
10,TACATCTTCAGAGGAAGTGGGTTTGTGTATCTTTGA,786
11,CTTTTCCATGCAGGAAGTGGTTTTTAGAGTGTAGAG,896
12,AGACGGTAGGCCAGGAAACCGCAGGCCCCTGCCGGG,6110
13,GCAGCTCTGGCAGGATGCGGTTAAATATGTAGCCAC,2690
14,TCTAACGCTGAAGGAGGATGTGGTTTCCTATTGGAC,880
15,CTTGTTCTATTTCCTGTTTGTGGTGAGTGACTGTCT,1520
16,CCCCGCCTCTTCCGCTTCTGTGGTCTGATCTGCCTG,1250
17,CCTGGGCAAGGCCGGATGCCTGTGGCTTCCAGGCTG,685
18,AAGTGGAGAGCGGAAGTGAGCTGTGGGTGACTGCAG,759
19,CCACGTCCACAAAGGAAACCGCGGCCTGCCCGGGGA,1080
20,CCTGTTTCCTGCCATCTGCCCTTCCTTTGTGGTCAA,3310

row,Sequence,RUNX1 binding intensity
1,TTTTGCCCAACAGGATGTGGTTTCTAAAGCAGACGG,1290
2,AGGTTCGTGGCAGGAAAGTTTGTGGCAGCAAAGCCT,1190
3,CCCATTTCCGAGAGTGGCAGGGCTGGGCGCGGTGGG,978
4,GACCGAGAGGAAGCAGCAAGGATCCTGCGGTTCCAG,821
5,AGGTACCAGGCCCGGAAACCACGGAAAGGGGAACTT,862
6,TGCCCTGACTTCCTGGTCCTGTGGTCAAGGATGGGG,889
7,CAGCTCCGACTTCCGGGTGCGGTACGGCGAAGCAGA,756
8,CTGAAGAGGAAATGTATTCCTCATGTTGTGGTTGGC,860
9,CCGGTCCTGACCGGAAGCGGTAACCGTCACTCCTTC,703
10,GTTCTTCCACGTCCGCGTTACCCACAACGGCAGTGG,1020
11,ACCTTGCCTAGAGGAAGTGGTTTTTCGAATCTGAGT,739
12,CAGAGAAACAGGAAGAACAGTGGTTTCAACTGAAAT,783
13,GATGAAAGAGGAAGTTCTCAAACCACCTTGCCAGTG,768
14,TTGCACACGTGGGCGGGAAGTGGTTAAGCGGCCTCA,725
15,GCATTTACGGGCAGGAAATGAAACCACAGAGTACAA,1360
16,GCGGGAAAAGGGAAGTTTGCGGGAGGTCAAATCCAC,867
17,AGAAGCTGCAGTCCCGGAAGCGGTTTTAGGGGGCCG,725
18,TCTCTTCCGTTCTCTGGTAGCTTTGTGGTAGCTTTG,1350
19,TGGGGTGGTGACATGGGATGTGGTTTTGGGGTTGCA,974
20,TGCGAGGTTGCCAGGAAACCGCGAAGCCGAGGTCCC,1120
